Measurements: the supplement of paper PMC8728848
The sample as a whole holds a higher share of the strongest signals than the screen did.

Assays:
Test in all cases: glycan array binding signal (z-score within array); higher = stronger binding
Settings in all cases: glycan notation: IUPAC condensed, linker removed
[1] = molecular target: Fuc(a1-2)Gal(b1-3)GalNAc(b1-4)[Neu5Ac(a2-3)]Gal(b1-4)Glc
Method in brief: (§1)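 The Consortium for Functional Glycomics database supplied 3228 glycan arrays, of which those lacking an available protein sequence were dropped. The binding signal, a within-array Z-score, was averaged across arrays of the same protein sequence and across linkers. Negative scores can be read as non-binding.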

[2] = molecular target: Fuc(a1-2)[Gal(a1-4)]Gal(b1-4)GlcNAc
Method in brief: as §1

[3] = molecular target: Fuc(a1-2)[GalNAc(a1-3)]Gal(b1-3)GalNAc(b1-3)Gal(a1-4)Gal(b1-4)Glc
Method in brief: as §1

[4] = molecular target: Fuc(a1-2)[GalNAc(a1-3)]Gal(b1-4)GlcNAc(b1-3)Gal(b1-4)GlcNAc
Method in brief: as §1

[5] = molecular target: Fuc(a1-3)[Gal(b1-4)]GlcNAc
Method in brief: as §1

[6] = molecular target: Fuc(a1-3)[Gal(b1-4)]GlcNAc(b1-6)GalNAc
Method in brief: as §1

[7] = molecular target: Fuc(a1-4)GlcNAc
Method in brief: as §1

[8] = molecular target: Gal(a1-3)Gal(b1-3)GlcNAc(b1-2)Man(a1-3)[Gal(a1-3)Gal(b1-3)GlcNAc(b1-2)Man(a1-6)]Man(b1-4)GlcNAc(b1-4)GlcNAc
Method in brief: as §1

[9] = molecular target: Gal(a1-3)Gal(b1-3)[Fuc(a1-4)]GlcNAc(b1-2)Man(a1-3)[Gal(a1-3)Gal(b1-3)[Fuc(a1-4)]GlcNAc(b1-2)Man(a1-6)]Man(b1-4)GlcNAc(b1-4)GlcNAc
Method in brief: as §1

[10] = molecular target: Gal(a1-3)Gal(b1-4)GlcNAc(b1-2)Man(a1-3)[Gal(a1-3)Gal(b1-4)GlcNAc(b1-2)Man(a1-6)]Man(b1-4)GlcNAc(b1-4)GlcNAc
Method in brief: as §1

[11] = molecular target: Gal(a1-3)Gal(b1-4)GlcNAc(b1-3)GalNAc
Method in brief: as §1

[12] = molecular target: Gal(a1-3)[Gal(a1-4)]Gal(b1-4)GlcNAc
Method in brief: as §1

[13] = molecular target: Gal(a1-4)Gal(b1-3)GlcNAc(b1-2)Man(a1-3)[Gal(a1-4)Gal(b1-3)GlcNAc(b1-2)Man(a1-6)]Man(b1-4)GlcNAc(b1-4)GlcNAc
Method in brief: as §1

[14] = molecular target: Gal(b1-3)GlcNAc(b1-2)Man(a1-3)[GlcNAc(b1-4)][Gal(b1-3)GlcNAc(b1-2)Man(a1-6)]Man(b1-4)GlcNAc(b1-4)GlcNAc
Method in brief: as §1

[15] = molecular target: Gal(b1-3)GlcNAc(b1-3)GalNAc
Method in brief: as §1

[16] = molecular target: Gal(b1-3)[Fuc(a1-4)]GlcNAc(b1-3)Gal(b1-4)[Fuc(a1-3)]GlcNAc
Method in brief: as §1

[17] = molecular target: Gal(b1-4)GlcNAc(a1-6)Gal(b1-4)GlcNAc
Method in brief: as §1

[18] = molecular target: Gal(b1-4)GlcNAc(b1-3)Gal(b1-3)GalNAc
Method in brief: as §1

[19] = molecular target: Gal(b1-4)GlcNAc(b1-3)Gal(b1-3)GlcNAc
Method in brief: as §1

[20] = molecular target: Gal(b1-4)GlcNAc(b1-3)Gal(b1-4)GlcNAc
Method in brief: as §1

[21] = molecular target: Gal(b1-4)GlcNAc(b1-3)Gal(b1-4)GlcNAc(b1-2)[Gal(b1-4)GlcNAc(b1-3)Gal(b1-4)GlcNAc(b1-6)]Man(a1-6)[Gal(b1-4)GlcNAc(b1-3)Gal(b1-4)GlcNAc(b1-2)Man(a1-3)]Man(b1-4)GlcNAc(b1-4)[Fuc(a1-6)]GlcNAc
Method in brief: as §1

[22] = molecular target: Gal(b1-4)GlcNAc(b1-3)Gal(b1-4)GlcNAc(b1-3)Gal(b1-4)GlcNAc(b1-2)[Gal(b1-4)GlcNAc(b1-3)Gal(b1-4)GlcNAc(b1-3)Gal(b1-4)GlcNAc(b1-6)]Man(a1-6)[Gal(b1-4)GlcNAc(b1-3)Gal(b1-4)GlcNAc(b1-3)Gal(b1-4)GlcNAc(b1-2)Man(a1-3)]Man(b1-4)GlcNAc(b1-4)[Fuc(a1-6)]GlcNAc
Method in brief: as §1

[23] = molecular target: Gal(b1-4)GlcNAc(b1-3)Gal(b1-4)GlcNAc(b1-3)Gal(b1-4)GlcNAc(b1-3)Gal(b1-4)GlcNAc(b1-2)Man(a1-3)[Gal(b1-4)GlcNAc(b1-3)Gal(b1-4)GlcNAc(b1-3)Gal(b1-4)GlcNAc(b1-3)Gal(b1-4)GlcNAc(b1-2)Man(a1-6)]Man(b1-4)GlcNAc(b1-4)[Fuc(a1-6)]GlcNAc
Method in brief: as §1

[24] = molecular target: Gal(b1-4)GlcNAc(b1-3)Gal(b1-4)GlcNAc(b1-3)Gal(b1-4)GlcNAc(b1-3)Gal(b1-4)GlcNAc(b1-2)[Gal(b1-4)GlcNAc(b1-3)Gal(b1-4)GlcNAc(b1-3)Gal(b1-4)GlcNAc(b1-3)Gal(b1-4)GlcNAc(b1-6)]Man(a1-6)[Gal(b1-4)GlcNAc(b1-3)Gal(b1-4)GlcNAc(b1-3)Gal(b1-4)GlcNAc(b1-3)Gal(b1-4)GlcNAc(b1-2)Man(a1-3)]Man(b1-4)GlcNAc(b1-4)[Fuc(a1-6)]GlcNAc
Method in brief: as §1

[25] = molecular target: Gal(b1-4)GlcNAc(b1-3)Gal(b1-4)GlcNAc(b1-3)Gal(b1-4)GlcNAc(b1-3)Gal(b1-4)GlcNAc(b1-3)Gal(b1-4)GlcNAc(b1-2)Man(a1-3)[Gal(b1-4)GlcNAc(b1-3)Gal(b1-4)GlcNAc(b1-3)Gal(b1-4)GlcNAc(b1-3)Gal(b1-4)GlcNAc(b1-3)Gal(b1-4)GlcNAc(b1-2)Man(a1-6)]Man(b1-4)GlcNAc(b1-4)[Fuc(a1-6)]GlcNAc
Method in brief: as §1

B1: GS13971A-bth-447-22-447 (Bacteroides thetaiotaomicron) (protein)
chain: EDVDNERSKGMFSASQSGFSTIEVYDLGPLNKIDLSIAKAGLEDTGGTVTFSVEQSLLDSLNNADGTSYQLLPPECYTIENATYSVSPGGDRRVTGGSLVYDPHKIYNLCGFDELKYVLPLRVSSTGTPMNSDRTATLYGFIVKEAIVRLASTGGDFVVEGGTTTSPMNLDTEISFENEWDLTTSFATKGADYVDNYNSANSTYYIPLPSDFYTLPDVTIAKGKTTGGSAISLLGETLPPGNYLLPVSLGGLSGQGDASINIDKETVANYFVIKQGGPINRDHWTVTANTEEKTGEVSAAYPHNGQTISLIDGEINTFWHSKWQGGEVAPPYEIILDMGKENSVSQLGLIARQNALTSMNLEIYAGDDGETWNLIGKYFFDGSIKTEQMVPVKACDARWIRIYIPTLGSGSSVGHLAEIYVYGTDK
glycan array binding signal (z-score) [1]: -0.611 | glycan array binding signal (z-score) [2]: 1.4 | glycan array binding signal (z-score) [3]: -0.418 | glycan array binding signal (z-score) [4]: -0.622 | glycan array binding signal (z-score) [5]: 0.548 | glycan array binding signal (z-score) [6]: 0.414 | glycan array binding signal (z-score) [7]: 12.2 | glycan array binding signal (z-score) [8]: -0.916 | glycan array binding signal (z-score) [9]: 0.437 | glycan array binding signal (z-score) [10]: 0.313 | glycan array binding signal (z-score) [11]: 0.741 | glycan array binding signal (z-score) [12]: 3.1 | glycan array binding signal (z-score) [13]: 0.513 | glycan array binding signal (z-score) [14]: 0.373 | glycan array binding signal (z-score) [15]: 0.748 | glycan array binding signal (z-score) [16]: 1.09 | glycan array binding signal (z-score) [17]: 0.525 | glycan array binding signal (z-score) [18]: -0.104 | glycan array binding signal (z-score) [19]: 0.498 | glycan array binding signal (z-score) [20]: -1.12 | glycan array binding signal (z-score) [21]: 2.62 | glycan array binding signal (z-score) [22]: 0.617 | glycan array binding signal (z-score) [23]: 2.21 | glycan array binding signal (z-score) [24]: 2.31 | glycan array binding signal (z-score) [25]: 2.91
